Reference: PubChem BioAssay
Values joined by “and” are separate entries in the source; they are usually repeats but may differ in a detail not shown here. Identical values can stand only once. Active and inactive are the calls of the source.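 The calls were made as follows, unless noted: active = compounds whose cell count with miR-34 switched on is under 0.7 times the count with it off; inactive = the rest.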

Experiments:
[1] = hESC survival regulators, cell-based (AID 493140; call rule not given here;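 also: cells exposed to compounds for four days before counting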); details: human embryonic stem cell survival screen; stronger effect = higher value
[2] = liver-stage malaria parasite growth inhibition, primary screen, cell-based, HepG2, luciferase luminescence, HepG2 viability (AID 624349; in the data active = parasite load remaining mostly below about 12%, no sharp cut-off; inactive = mostly above about 10%;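 also: 100% = mean of DMSO negative control wells on the same plate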); details: P. berghei liver stage in HepG2, luciferase luminescence, concentration not given here; parasite load remaining: stronger effect = lower value; viability: measured here: HepG2 viability without parasites
[3] = sensitizers of A549 cells to miR-34 induction, primary screen, imaging, A549 dox-inducible miR-34, nuclei and caspase counts (AID 1347080); details: A549 miR-34 inducible, Hoechst nuclei count, 48 h
[4] = stronger effect = lower value, cell number ratio, induced over uninduced
[5] = measured here: relative caspase fold change +Dox/-Dox
[6] = measured here: total cells with miR-34 induction, stronger effect = lower value
[7] = measured here: total cells without miR-34 induction

SMILES | survival [1] | parasite load remaining [2] | viability [2] | fold change [3, 4] | fold change [3, 5] | cell count [3, 6] | cell count [3, 7]
C[N+]1(C)CCC[C@H]1C(=O)[O-] | 11.7 (inactive) | 174% (inactive) and 67% (inactive) | 106% and 78.6% | 0.876 (inactive) | 1.44 | 8860 | 10100
Nc1ncnc2c1c(I)cn2[C@@H]1O[C@H](CO)[C@H](O)C1O (stereo partly drawn) |  | 129% (inactive) | 64.4% | 1.01 (inactive) | 0.838 | 1250 | 1240
Oc1cccc(-c2nc(N3CCOCC3)c3sccc3n2)c1 |  | 50.9% (inactive) | 83.2% | 0.851 (inactive) | 0.61 | 2340 | 2750
CC(=O)OCC(=O)[C@@]1(O)CC[C@H]2[C@@H]3CCC4=CC(=O)CC[C@]4(C)C3(F)C(=O)C[C@@]21C (stereo partly drawn) |  | 49% (inactive) | 46.2% | 0.875 (inactive) | 1.05 | 6080 | 6960
CC(=O)N[C@@H]1[C@@H](O[C@H](C)C(=O)O)[C@H](O)[C@@H](CO)O[C@@H]1O |  | 112% (inactive) | 105% | 0.861 (inactive) | 1.06 | 8610 | 10000
CCCCCCCCCCCCCCCCOCC(CO)OC (stereo not drawn) | 85.4 (inactive) |  |  | 1.02 (inactive) | 1.45 | 5930 | 5790
Oc1cc(O)c2c(c1)OC(c1ccc(O)c(O)c1)C(O)C2 (stereo not drawn) |  | 64.2% (inactive) | 97% | 0.908 (inactive) | 1.18 | 9500 | 10500
CN1CC[C@]23c4ccccc4N[C@H]1[C@]21CCN(C)[C@H]3Nc2ccccc21 |  | 122% (inactive) | 96.8% | 0.926 (inactive) | 1.16 | 9800 | 10600
C[C@H]1c2cccc(O)c2C(O)=C2C(=O)C3(O)C(O)=C(C(N)=O)C(=O)[C@@H](N(C)C)[C@@H]3[C@@H](O)[C@@H]21 (stereo partly drawn) | 3.25 (inactive) | 62.9% (inactive) | 97.2% | 0.641 (active) | 1.76 | 4060 | 6330
CC1(C)S[C@@H]2[C@H](NC(=O)[C@H](N)c3ccccc3)C(=O)N2[C@H]1C(=O)OC1OC(=O)c2ccccc21 (stereo partly drawn) | 7.92 (inactive) | 114% (inactive) | 77.4% | 0.95 (inactive) | 0.554 | 8670 | 9130
O=C(O)CCC/C=C\C[C@H]1C(=O)C[C@@H](O)[C@@H]1/C=C/[C@@H](O)CCc1ccccc1 | 102 (inactive) |  |  | 0.93 (inactive) and 0.922 (inactive) | 1.16 and 1.61 | 5630 and 5680 | 6050 and 6160
CCCCC[C@H](O)/C=C/[C@@H]1[C@@H](CCCCCCC(=O)O)[C@@H](O)C[C@H]1O | 96.8 (inactive) |  |  | 0.91 (inactive) and 0.991 (inactive) | 1.19 and 1.15 | 5960 and 6030 | 6550 and 6090
CCC(=O)OC1(C(=O)CCl)[C@@H](C)C[C@H]2[C@@H]3CCC4=CC(=O)C=C[C@]4(C)[C@@]3(F)[C@@H](O)C[C@@]21C (stereo partly drawn) | 2.5 (inactive) | 141% (inactive) | 94.7% | 0.789 (inactive) | 1.5 | 5850 | 7420
CO[C@H]1CC(O[C@@H]2/C(C)=C/C[C@@H]3C[C@@H](C[C@]4(CC[C@H](C)[C@@H](C5CCCCC5)O4)O3)OC(=O)[C@@H]3C=C(C)/C(=N/O)[C@H]4OC/C(=C\C=C\[C@@H]2C)[C@]43O)O[C@@H](C)C1O (stereo partly drawn) |  | 170% (inactive) and 47% (inactive) | 86.8% and 106% | 0.877 (inactive) | 3.74 | 9710 | 11100
CC[C@H]1OC(=O)[C@H](C)[C@@H](OC2C[C@@](C)(OC)[C@@H](O)[C@H](C)O2)[C@H](C)[C@@H](O[C@@H]2O[C@H](C)C[C@H](N(C)C)[C@H]2O)[C@](C)(O)C[C@@H](C)/C(=N\OCOCCOC)[C@H](C)[C@@H](O)[C@]1(C)O (stereo partly drawn) |  | 75.3% (inactive) | 93.9% | 0.893 (inactive) | 1 | 9320 | 10400
COc1cc2c(cc1OC)-c1[nH]nc(Nc3cccc(F)c3)c1C2 |  | 37% (inactive) | 81.5% | 1.05 (inactive) | 1.72 | 1160 | 1100
C=Cc1c(C)c2cc3nc(cc4[nH]c(cc5nc(cc1[nH]2)C(C)=C5CCC(=O)O)c(CCC(=O)O)c4C)[C@@]1(C)C3=CC=C(C(=O)OC)C1C(=O)OC (stereo partly drawn) |  | 82.4% (inactive) | 67.8% | 0.97 (inactive) | 1.04 | 9050 | 9330
CCCCCCCC/C=C\CCCCCCCC(=O)OC[C@@H](O)COP(=O)(O)O | 57.2 (inactive) |  |  | 0.957 (inactive) and 0.893 (inactive) | 1.42 and 0.522 | 6370 and 5350 | 6660 and 5990
C=C1C(c2ccc(C)cc2)=CCc2cc(C)cc(C)c21 | 98.5 (inactive) |  |  | 0.866 (inactive) | 0.886 | 1920 | 2210
